Data published in PubChem BioAssay AID485317 (Broad Institute, 2010).
Out of some 290,000 compounds screened, about 11,000 (3.8%) were called active.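 The calls were made as follows: active = mean replicate inhibition above about 79%, with every replicate also reaching it (limit read from the data); inconclusive = only one of the two criteria met; inactive = mean below limit and not every replicate reaching it.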 What follows is part of a selection rich in actives, with near analogues and random picks from the rest.

target: FAD-linked sulfhydryl oxidase ALR (Homo sapiens) (UniProt P55789); test: inhibitors of human ALR sulfhydryl oxidase, primary screen, biochemical, H2O2 detection, HRP-luminol luminescence, single point (AID 485317); conditions: purified ALR, DTT oxidation, stronger effect = higher value, concentration not given here
Sequence (P55789 whole entry, looked up): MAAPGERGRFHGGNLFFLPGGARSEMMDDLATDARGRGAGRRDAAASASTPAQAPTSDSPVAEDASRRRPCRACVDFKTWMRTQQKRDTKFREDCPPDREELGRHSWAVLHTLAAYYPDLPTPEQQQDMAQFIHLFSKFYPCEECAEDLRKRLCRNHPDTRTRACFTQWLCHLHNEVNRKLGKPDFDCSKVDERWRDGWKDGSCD

Q: How did the inhibition turn out when `NC(=O)NC(CC(=O)NNC(=O)c1ccccn1)c1ccc(Cl)cc1` (stereo not given) was run?
A: The inhibition was -14% (inactive).

Q: Which inhibition does the source give for `CCOc1ncccc1C(=O)OCC(=O)c1c[nH]c2ccccc12` here?
A: The inhibition was 16.6% (inactive).

Q: For `CCS(=O)(=O)N1Cc2ccccc2CC1C(=O)Nc1ccc(OC)cc1OC` (stereo not given), which inhibition is on record?
A: The inhibition was -16.1% (inactive).

Q: `COc1ccc(CCNC(=O)COC(=O)c2cnc(Cl)c(Cl)c2)cc1` was tested. Which inhibition did it give?
A: Its inhibition is -2.44% (inactive).

Q: `CCOC(=O)N1CCN(C(=O)c2cc3c(-c4ccc(Cl)cc4)nn(C)c3s2)CC1` was tested. Which inhibition did it give?
A: The inhibition was 72.2% (inactive).

Q: For `CCCn1c(C2CCCN2c2nc(-c3ccc(OC)cc3)cs2)nc2ccccc21` (stereo not given), which inhibition is on record?
A: The inhibition was -0.584% (inactive).

Q: `COc1ccc(NC(=O)/C(C#N)=C\c2cc(OC)c(OCc3ccc(C(=O)O)cc3)cc2Br)cc1` was tested. Which inhibition did it give?
A: The inhibition was 98% (active).

Q: For `Cc1csc2nc(O)c(C(=O)NCCN3CCOCC3)c(=O)n12`, which inhibition is on record?
A: Its inhibition is 7.69% (inactive).

Q: How did the inhibition turn out when `O=C(OCC(=O)N1CCCCCC1)c1ccc(Cl)nc1` was run?
A: The inhibition was 8.08% (inactive).

Q: How did the inhibition turn out when `O=C(CSCc1ccc([N+](=O)[O-])cc1)NCCSCc1ccccc1` was run?
A: The inhibition was -10.2% (inactive).

Q: For `CNS(=O)(=O)c1cccc(C(=O)OCCCC(=O)c2ccccc2)c1`, which inhibition is on record?
A: The inhibition was 1.28% (inactive).

Q: How did the inhibition turn out when `O=C(COC(=O)c1cccnc1Cl)NC(=O)NC1CCCCC1` was run?
A: The inhibition was -0.213% (inactive).

Q: How did the inhibition turn out when `CC1(c2ccccc2)NC(=O)N(CC(=O)Nc2cc(Cl)ccc2N2CCOCC2)C1=O` (stereo not given) was run?
A: Its inhibition is 13.2% (inactive).

Q: With `CCc1ccc2ncc(C(=O)c3ccccc3)c(N3CCOCC3)c2c1` as the compound, how does the inhibition read?
A: Its inhibition is 97.1% (active).

Q: `Cc1cccc(NC(=S)N2CCC(c3nc4ccccc4s3)CC2)c1` was tested. Which inhibition did it give?
A: The inhibition was -3.53% (inactive).

Q: For `O=C(NCCC1CCCCN1S(=O)(=O)c1ccccc1)C(=O)NCC1CCCO1` (stereo not given), which inhibition is on record?
A: Its inhibition is -4.14% (inactive).

Q: How did the inhibition turn out when `CCS(=O)(=O)N1Cc2ccccc2CC1C(=O)Nc1nc2ccc(F)cc2s1` (stereo not given) was run?
A: The inhibition was 97.9% (active).

Q: How did the inhibition turn out when `OCCNc1nc(Nc2ccc(Cl)c(Cl)c2)nc2ccccc12` was run?
A: Its inhibition is 19.6% (inactive).

Q: How did the inhibition turn out when `O=C(Nc1ccc(N2CCCCC2)cc1)c1cc(S(=O)(=O)N2CCOCC2)ccc1F` was run?
A: The inhibition was 40.2% (inactive).

Q: Which inhibition does the source give for `CC(C)(C)c1nnc(N/N=C/c2ccc(O)cc2)n(N)c1=O` here?
A: Its inhibition is 98.8% (active).

Q: For `Cc1cc(C(=O)NC2CC(C)(C)Cc3c2cnn3-c2ccccc2)n[nH]1` (stereo not given), which inhibition is on record?
A: Its inhibition is 92.1% (active).

Q: Which inhibition does the source give for `Cc1ccc(N=C2NC(=O)/C(=C/C=C/c3ccco3)S2)cc1C` here?
A: The inhibition was 88.6% (active).

Q: With `Cc1ccc(-c2nc(C)sc2CC(=O)OCC(=O)Nc2c(F)cccc2F)cc1` as the compound, how does the inhibition read?
A: The inhibition was -7.76% (inactive).

Q: For `CCOC(=O)c1ccc(-n2c(CCC(=O)O)ccc2-c2ccccc2)cc1`, which inhibition is on record?
A: The inhibition was 6.43% (inactive).

Q: How did the inhibition turn out when `CC(C)(C)OC(=O)C[C@@H]1C/C=C\C[C@H](CC(=O)N[C@@H](CO)Cc2ccccc2)C(=O)N[C@H](Cc2ccccc2)COC1=O` was run?
A: Its inhibition is -0.505% (inactive).

Q: For `CN(C)CCCNC(=O)c1ccc2[nH]c3ccccc3c2c1`, which inhibition is on record?
A: Its inhibition is -6.4% (inactive).

Q: Which inhibition does the source give for `Cc1ccsc1C(=O)OCC(=O)NCCc1ccccc1` here?
A: The inhibition was -5.18% (inactive).

Q: With `CCCC(=O)OCC(=O)Nc1cc(Cl)ccc1[N+](=O)[O-]` as the compound, how does the inhibition read?
A: The inhibition was -5.98% (inactive).

Q: With `CNC[C@H]1Oc2c(NC(=O)C3CCCCC3)cccc2C(=O)N([C@H](C)CO)C[C@@H]1C` as the compound, how does the inhibition read?
A: The inhibition was -1.07% (inactive).

Q: With `NS(=O)(=O)c1ccc(N=Nc2c(O)[nH]c3ccc(Br)cc23)cc1` as the compound, how does the inhibition read?
A: The inhibition was -3.47% (inactive).

Q: `Cc1ccc(OCc2n[nH]c(=S)n2-c2ccccc2)cc1` was tested. Which inhibition did it give?
A: Its inhibition is 65.2% (inactive).

Q: How did the inhibition turn out when `CCCn1c(=S)[nH]c2ccc(C(F)(F)F)cc21` was run?
A: The inhibition was 96.9% (active).

Q: With `CC1Cc2ccccc2N1S(=O)(=O)c1cccc(C(=O)OCC(=O)N2CCOCC2)c1` (stereo not given) as the compound, how does the inhibition read?
A: Its inhibition is 2.06% (inactive).

Q: With `O=C(c1cc2ccccc2o1)N1CCN(S(=O)(=O)c2ccc(Cl)s2)CC1` as the compound, how does the inhibition read?
A: The inhibition was -0.962% (inactive).

Q: With `CCc1cccc(NC(=O)COC(=O)C2CCN(c3ccc(C(F)(F)F)cn3)CC2)c1` as the compound, how does the inhibition read?
A: Its inhibition is -1.14% (inactive).

Q: Which inhibition does the source give for `CC(C)CN(C(=O)c1ccc2c(c1)OCO2)C1CCS(=O)(=O)C1` (stereo not given) here?
A: The inhibition was 3.07% (inactive).

Q: How did the inhibition turn out when `Oc1ccc(/C=N/Nc2nc(-c3ccccc3F)nc3ccccc23)c(O)c1` was run?
A: The inhibition was 6.31% (inactive).

Q: With `CN(C)/C=C1/C(=O)Nc2ccccc21` as the compound, how does the inhibition read?
A: The inhibition was 98.8% (active).

Q: Which inhibition does the source give for `COc1ccc(NC(=O)CN(C)C(=O)c2ccc(NC3CC3)c([N+](=O)[O-])c2)cc1` here?
A: Its inhibition is 9.73% (inactive).

Q: Which inhibition does the source give for `CC(C)(C)NC(=O)NCc1ccco1` here?
A: Its inhibition is 6.08% (inactive).

Q: `COc1cccc(NC(=O)CSc2nccn(-c3ccc4c(c3)OCCO4)c2=O)c1` was tested. Which inhibition did it give?
A: Its inhibition is 98.6% (active).

Q: How did the inhibition turn out when `CCn1c(SCC(=O)Nc2nccs2)nnc1-c1ccncc1` was run?
A: Its inhibition is -12.3% (inactive).

Q: For `COc1ccc(Oc2cn[nH]c2-c2ccc(OC)cc2O)cc1`, which inhibition is on record?
A: Its inhibition is 97.1% (active).

Q: Which inhibition does the source give for `COc1ccccc1C(=O)Nc1ccc(Nc2ccccc2)cc1` here?
A: Its inhibition is -2.18% (inactive).

Q: Which inhibition does the source give for `CCOc1ncccc1C(=O)OCC(=O)N1c2ccccc2CC1C` (stereo not given) here?
A: Its inhibition is 2.2% (inactive).

Q: How did the inhibition turn out when `COCOc1cc(O)c(C(=O)/C=C/c2ccc(OCOC)c(OCOC)c2)c(OCOC)c1` was run?
A: The inhibition was 94.9% (active).

Q: How did the inhibition turn out when `Cc1cc(SCc2c(F)cccc2Cl)nc(=O)[nH]1` was run?
A: Its inhibition is 35.2% (inactive).

Q: How did the inhibition turn out when `CC1(NC(=O)CCS(=O)(=O)c2ccc(Cl)cc2)CCS(=O)(=O)C1` (stereo not given) was run?
A: The inhibition was -4.01% (inactive).

Q: How did the inhibition turn out when `Cc1oc2c(C)c3oc(=O)c(CC(=O)N[C@@H](CC(C)C)C(=O)N[C@@H](Cc4ccccc4)C(=O)O)c(C)c3cc2c1C` was run?
A: The inhibition was 40.1% (inactive).

Q: `Cc1cc(C(=O)OC(C)C(=O)NC2CCCCC2C)c(C)o1` (stereo not given) was tested. Which inhibition did it give?
A: The inhibition was 2.82% (inactive).

Q: How did the inhibition turn out when `O=C(NCCc1ccccc1)c1ccc2c(c1)N(Cc1ccccc1)CCS2` was run?
A: The inhibition was 10.1% (inactive).

Q: Which inhibition does the source give for `c1ccc2c(CNn3cnnc3)cccc2c1` here?
A: The inhibition was -6.4% (inactive).

Q: Which inhibition does the source give for `Cc1sc2ncnc(N3CCC(C(=O)Nc4ccc(F)cc4Cl)CC3)c2c1C` here?
A: The inhibition was 1.27% (inactive).

Q: Which inhibition does the source give for `O=C(CSc1ccccn1)N1CCN(S(=O)(=O)c2ccc(Cl)cc2)CC1` here?
A: The inhibition was -0.731% (inactive).

Q: Which inhibition does the source give for `CCc1noc(C)c1C(=O)Oc1ccc(N(C)S(=O)(=O)c2ccc(C)c(C)c2)cc1` here?
A: The inhibition was 22.1% (inactive).
